Lassa entry inh – qHTS for Inhibitors of binding or entry into cells for Lassa Virus; 300,000 compounds, 1.2% hits; AID 540256, 2011; Lassa virus pseudotype entry inhibition, cell reporter; Potency, µM (top dose mostly 37.9 µM), inactives show at the top dose activity change, negative = inhibition, actives largely listed as inhibitors; calls by dose curve; tested in HEK293 cells; note: potency is the fitted concentration of half-maximal effect; nearly all actives have a fitted effect of over 50% in size
HCV inh – qHTS Assay for Inhibitors of Hepatitis C Virus (HCV); Huh7.5.1 HCVcc-Cre infection, luciferase reporter, 44 h; Potency, µM (series often up to 41.8 µM), for inactives: at the highest dose activity change, negative = inhibition, usual class: inhibitors; 340,000 compounds, 3.4% hits; AID 651820, 2012; active = well fitted inhibition curve with a large enough effect; inconclusive = small, poorly fitted or top-dose-only effect, or another doubt; inactive = no such curve, though single readings can be large or run the other way; note: potency is the fitted concentration of half-maximal effect
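Antiviral activity was scored by luciferase reporter output from cells infected with HCVcc-Cre (~0.5 moi) in presence of compound, 44 h infection period, cells seeded 1,000/well 4 h prior.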
Marburg entry inh – qHTS for inhibitors of binding or entry into cells for Marburg Virus; Marburg virus pseudotyped entry inhibition, cell reporter; Potency, µM (doses to about 37.8 µM), for the others: at the top dose activity change, negative = inhibition, hits mostly inhibitors; 300,000 compounds, 1.8% hits; calls by dose curve; tested in HEK293 cells; note: potency is the fitted concentration of half-maximal effect
HCMV inh – qHTS Assay for inhibitors of the human cytomegalovirus (HCMV); activity change, negative = inhibition, % at 57.5 µM; HFF cells, HCMV-luciferase reporter, 72 h; stronger effect = lower value; 410,000 compounds, 4.5% hits; in the data active = activity change below about -60%; inconclusive = no clear call, values can overlap the other calls; inactive = above about -39%
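Human foreskin fibroblasts infected with luciferase-reporter HCMV at MOI 1 PFU/cell, compounds at two doses. Luciferase measured 72 h post infection; normalized to buffer-only basal and Salinomycin (10uM) controls.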
Vaccinia mCherry – qHTS for Stage-Specific Inhibitors of Vaccinia Orthopoxvirus: mCherry Reporter Primary qHTS. 310,000 compounds, 0.63% hits. Vaccinia virus mCherry reporter infection, fluorescence. Potency, µM (top dose mostly 36.5 µM), without a hit: at the top dose activity change, negative = inhibition, actives largely listed as inhibitors; calls by dose curve; tested in A549 cells; note: potency is the fitted concentration of half-maximal effect; nearly all actives have a fitted effect of over 35% in size
VACV Venus inh – qHTS for Stage-Specific Inhibitors of Vaccinia Orthopoxvirus: Venus Reporter Primary qHTS; Vaccinia virus Venus reporter expression, fluorescence; Potency, µM (highest dose often 36.5 µM), without a hit: at the highest dose activity change, negative = inhibition, usual class: inhibitors; 330,000 compounds, 0.46% hits; AID 720580, 2013; calls by dose curve; tested in A549 cells; note: potency is the fitted concentration of half-maximal effect; nearly all actives have a fitted effect of over 30% in size
Active calls of the source: *; ! = repeats disagree; [ ] = dose if it differs, or a comment. Sampled rows, rich in hits. Any-hit rate of the full collection: about 7.8%. % is set by controls: 0 for no effect and ±100 for the full control effect.

Screening O=C(Nc1cnn(Cc2ccc(F)cc2)c1)c1cc(-c2cccs2)on1 returned Lassa entry inh -9%, HCV inh 8.9µM*, Marburg entry inh -15% and HCMV inh 16.
Screening COc1cc(-c2nc(-c3ccc(NC(=O)c4ccc(Br)o4)cc3)no2)cc(OC)c1OC returned Lassa entry inh inconclusive, HCV inh inconclusive, Marburg entry inh inconclusive and HCMV inh 44.
For O=C(Nc1ccc(Cl)c(C(F)(F)F)c1)c1ccncc1 the results were Lassa entry inh inconclusive, HCV inh -22%, Marburg entry inh inconclusive, HCMV inh -5, Vaccinia mCherry -13% and VACV Venus inh -14%.
Screening O=C(NCCC1=CCCCC1)c1c(O)nc2sccn2c1=O returned Lassa entry inh -19%, HCV inh inconclusive, Marburg entry inh 5%, Vaccinia mCherry -15% and VACV Venus inh -15%.
Screening CCCCNC(=O)[C@@H]1CC=C[C@@H]2CCN(C3CCCCC3)C(=O)[C@@H]21 returned Vaccinia mCherry inactive and VACV Venus inh -2%.
CCOC(=O)C1(Cc2ccccc2C(F)(F)F)CCN(Cc2ccc(COC)o2)CC1 was read as Lassa entry inh inconclusive, HCV inh 8.9µM*, Marburg entry inh inconclusive, HCMV inh inconclusive, Vaccinia mCherry -24% and VACV Venus inh -9%.
C[C@H](CO)N1C[C@H](C)[C@@H](CN(C)C(=O)Nc2ccc3c(c2)OCCO3)OCc2cn(nn2)CCCC1=O was read as HCMV inh 12.
Screening CCCOc1ccc(C(=O)Nc2ccc(Cl)cn2)cc1 returned Lassa entry inh 18µM*, HCV inh -25%, Marburg entry inh 6.3µM*, HCMV inh -6 and VACV Venus inh -24%.
`CCC1C(=O)NCCN1Cc1ccc2c(c1)CN(Cc1ccc(OC)c(OC)c1)CCO2` (stereo not given) gave Vaccinia mCherry -2% and VACV Venus inh inconclusive.
`Cc1ccc([C@H]2C[C@H](O)[C@@H](n3cc(C4CC4)nn3)CN2Cc2cccs2)cc1` gave Marburg entry inh inconclusive, HCMV inh 13, Vaccinia mCherry inconclusive and VACV Venus inh 11µM*.
`CCOc1ccc(NC(=O)CN(C)C(=O)c2cn(-c3ccc(C)cc3)nc2-c2cccc(OC)c2)cc1OCC` gave Lassa entry inh -29%, HCV inh inconclusive, Marburg entry inh 11µM*, HCMV inh 0, Vaccinia mCherry 8% and VACV Venus inh -17%.
Screening Cc1ccc(NC(=O)Cn2cc3c(n2)CCC(C)C3)cc1C (stereo not given) returned Lassa entry inh -5%[46.1 µM], Marburg entry inh 11%[46.1 µM], HCMV inh 9, Vaccinia mCherry 5% and VACV Venus inh -8%.
Screening Cc1ccc(NC(=O)Nc2cccc(C)n2)cc1 returned Lassa entry inh -1%[46.1 µM], HCV inh -20%, HCMV inh 104, Vaccinia mCherry -14% and VACV Venus inh -10%.
Cc1nnc(SCC(=O)c2cc(C)n(-c3ccc4c(c3)OCO4)c2C)s1 was read as Lassa entry inh -6%, HCV inh 11µM*, Marburg entry inh inconclusive, HCMV inh -66*, Vaccinia mCherry -9% and VACV Venus inh -4%.
Screening COc1cccc(-c2nc3n(n2)CCc2ccccc2-3)c1 returned HCMV inh 74, Vaccinia mCherry inactive and VACV Venus inh -23%.
Screening CC(C)[Si]1(C(C)C)OCC2OC(n3cnc4c(N)ncnc43)C(N)C2O[Si](C(C)C)(C(C)C)O1 (stereo not given) returned Lassa entry inh inconclusive, HCV inh inconclusive, Marburg entry inh 13µM*, HCMV inh -27, Vaccinia mCherry -30% and VACV Venus inh -28%.
`O=C(/C=C/c1cccnc1)/C=C/c1cccnc1` gave HCV inh inconclusive and HCMV inh -97*.
Screening Cc1csc(NC(=O)c2ccccc2O)n1 returned Lassa entry inh -8%, HCV inh 26%, Marburg entry inh inconclusive, HCMV inh 59 and VACV Venus inh -16%.
Screening COC(=O)c1c(-c2ccc3ccccc3c2)csc1NC(=O)Cc1ccc(OC)c(OC)c1 returned Lassa entry inh inconclusive, HCV inh inconclusive, Marburg entry inh inconclusive, HCMV inh -83* and VACV Venus inh inconclusive.
For O=C(COc1ccccc1)NC1CC(=O)N(c2ccc3c(c2)OCCO3)C1 (stereo not given) the results were Lassa entry inh 12%[46.1 µM], HCMV inh 9, Vaccinia mCherry -7% and VACV Venus inh 0%.
Screening COc1cccc(OCc2cc(C(=O)N(C)Cc3nc(C)cs3)no2)c1 returned Lassa entry inh inconclusive, HCV inh -2%, Marburg entry inh -16%, HCMV inh 59, Vaccinia mCherry -25% and VACV Venus inh -9%.
Screening C=C1CCCC2OC(CC3=CC4/C(C)=C/CC(C)CC(/C=C(\C)C(O)C5CC(O)C(O)C(CCC(O)/C=C/C(C)=C/CCC6=NCCC(C3)C64C)O5)OC(=O)CC3OC(C(O)C1)C(O)C3O)CC(O)C2O (stereo not given) returned HCMV inh -78*.
Screening Cn1c(=O)c2c(ncn2Cc2ccc(Cl)c(Cl)c2)n(C)c1=O returned Lassa entry inh -15%, HCV inh inconclusive, Marburg entry inh inconclusive and HCMV inh -70*.
For Cc1cccc2sc(N(CCN(C)C)C(=O)C3CCN(S(=O)(=O)c4cccs4)CC3)nc12 the results were Lassa entry inh 11%, HCV inh inconclusive, Marburg entry inh -2%, HCMV inh -5, Vaccinia mCherry -7% and VACV Venus inh -19%.
For CCSc1nnc(NC(=O)C(C)Sc2nc3ccccc3[nH]2)s1 (stereo not given) the results were Lassa entry inh 29%, HCV inh 12%, Marburg entry inh 14%, HCMV inh -103*, Vaccinia mCherry -15% and VACV Venus inh -13%.
`COc1ccccc1C1C=C(c2ccc(F)cc2)Nc2nc(-c3ccc(Cl)cc3)nn21` (stereo not given) gave Lassa entry inh -15%[46.1 µM], Marburg entry inh inconclusive, HCMV inh -24, Vaccinia mCherry -6% and VACV Venus inh -16%.
Screening COc1ccc(-c2cc3ccccc3oc2=O)cc1NC(=O)c1ccc([N+](=O)[O-])o1 returned Lassa entry inh -22%, HCV inh inconclusive, Marburg entry inh -29%, HCMV inh -66*, Vaccinia mCherry 11µM* and VACV Venus inh inconclusive.
`COc1cccc(Nc2nc(N)nc(C(F)(F)F)n2)c1` gave Lassa entry inh 7%, HCV inh -21%, Marburg entry inh inconclusive and HCMV inh 38.
COc1ccc2oc(=O)c(C(=O)Nc3cccc(C)c3)cc2c1 was read as Lassa entry inh 0%[46.1 µM], HCV inh inconclusive, Marburg entry inh inconclusive, HCMV inh 1, Vaccinia mCherry -3% and VACV Venus inh -9%.
For CNc1c(Br)cc(/C=C2\C=Cc3ccccc32)cc1Br the results were Vaccinia mCherry -5% and VACV Venus inh 3%.
